From PubChem
SKKanGAS inh = S. pyogenes SKKanGAS growth inhibitors in kanamycin, primary screen, streptokinase expression inhibitor project, SKKanGAS strain, BacTiter-Glo luminescence. 6 h. inhibition, % at 7.5 µM. actives 1.3% (n = 300,000). AID 1662, 2009;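 active means mean replicate score, as percent of positive control median, at least 50; inconclusive means mean below 50 but one replicate at or above 50; inactive means mean and every replicate below 50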;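 further: strain carries kanamycin resistance gene driven by streptokinase promoter and grows in 40 µg/ml kanamycin; loss of luminescence reflects streptokinase promoter inhibition or plain growth inhibition; 0% = median of DMSO wells and 100% = positive control at its reference dose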
Beta cell apopt = inhibitors of cytokine-induced beta cell apoptosis, primary screen, luminescence. protection from apoptosis, % (concentration not given with the values). INS-1E cytokine-induced death, ATP luminescence, 48 h; percent of positive-control rescue, neutral wells zero. actives 0.8% (n = 300,000);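 active means Every replicate reaches about 75%, or at least half do and their mean reaches it too, limit read from the data; inconclusive means At least half of replicates reach the limit but their mean does not; inactive means Under half of replicates reach the limit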;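 further: 0% = cytokine-treated negative control wells and 100% = positive control rescue; higher means more ATP so stronger rescue from cytokine killing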
PP1 counter = PP1-alpha phosphatase inhibitors, primary screen, counter-screen for PP5 inhibitor project, biochemical, fluorescence, OMFP substrate, single point; Serine/threonine-protein phosphatase PP1-alpha catalytic subunit (Homo sapiens), P62136; purified PP1alpha; inhibition, % at 6.7 µM; actives 0.9% (n = 320,000); AID 2235, 2010;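 active means inhibition above the mean inhibition of all tested compounds plus 3 SD, computed separately for each screening campaign, cut at about 15% in these data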
PP5 inh = PP5 phosphatase inhibitors, primary screen, biochemical, fluorescence; purified PP5c, OMFP substrate fluorescence; inhibition, % at 6.7 µM; actives 0.18% (n = 320,000); AID 1987, 2009;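 active means inhibition above the campaign's mean inhibition across all tested compounds plus 3 SD, cut at about 9.5% in these data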;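 further: 0% = DMSO only and 100% = 100 µM cantharidin control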
Target sequence (P53041 whole entry, looked up): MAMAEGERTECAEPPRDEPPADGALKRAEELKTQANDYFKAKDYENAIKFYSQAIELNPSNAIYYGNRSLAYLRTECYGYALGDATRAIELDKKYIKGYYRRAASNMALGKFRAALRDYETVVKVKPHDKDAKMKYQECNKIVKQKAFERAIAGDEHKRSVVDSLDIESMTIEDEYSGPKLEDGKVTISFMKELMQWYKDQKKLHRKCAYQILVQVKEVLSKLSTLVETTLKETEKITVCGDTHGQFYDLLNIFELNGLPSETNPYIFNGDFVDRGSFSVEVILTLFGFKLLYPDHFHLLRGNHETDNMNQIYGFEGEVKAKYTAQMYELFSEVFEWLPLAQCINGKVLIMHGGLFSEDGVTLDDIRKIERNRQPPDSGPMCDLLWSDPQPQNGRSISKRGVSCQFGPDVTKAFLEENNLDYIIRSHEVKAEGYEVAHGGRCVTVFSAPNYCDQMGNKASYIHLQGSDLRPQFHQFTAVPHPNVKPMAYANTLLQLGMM
CSC inhib = cancer stem cell viability inhibitors, primary screen, luminescence. cancer stem cell-like cells viability. inhibition, % at 7.5 µM. actives 1.1% (n = 300,000). AID 2717, 2010; in the data active means inhibition above about 75%; inconclusive means no clear call, values can overlap the other calls; tested in HMLE shEcad cells
Active calls of the source: *; ? = inconclusive; . = not tested or not shown; ! = not confirmed by another sample. A selection: hits, their analogues and other compounds. The true share with any hit is near 3.1%.

SMILES	SKKanGAS inh	Beta cell apopt	PP1 counter	PP5 inh	CSC inhib
CCCCC(CC)C(=O)Oc1ccc(O)c(C(C)(C)C)c1 (stereo not given)	61*	13	0	0	-6
O=C(OCn1ncc(Br)c(Br)c1=O)c1c(F)cccc1F	11	112*	1	0	-3
O=C(CC1C(=O)NCCN1Cc1ccc(-c2ccccc2)cc1)NCc1ccccc1 (stereo not given)	-17	-3	2	4	5
CC(C)(C)c1ccc(C(=O)NC(=S)NNC(=O)COc2ccccc2)cc1	91*	0	-1	3	23
N#CC(C#N)=C(Nc1ccc(F)cc1)SCc1cccc(F)c1	11	102*	4	4	58
COCC1=C(C(=O)OC(C)OC(=O)OC(C)C)N2C(=O)[C@@H](NC(=O)/C(=N\OC)c3csc(N)n3)[C@H]2SC1 (stereo not given in full)	102*	1	3	6	-9
O=C(Nc1ccccc1)c1nsnc1C(=O)Nc1ccccc1	-3	-2	8	3	-8
O=C(Nc1nc(-c2ccccn2)cs1)c1ccccc1-n1cnnn1	12	78*	1	0	34
CCC(C)c1ccccc1N1CC(C(=O)NCCc2ccc(OC)c(OC)c2)CC1=O (stereo not given)	6	-3	-5	1	6
CC(C)Oc1ccc(C(CCN)C2CCCCC2)cc1 (stereo not given)	1	91*	7	-2	31
COc1cccc(-c2nnc(NC(=O)c3ccc(S(=O)(=O)N4CC(C)OC(C)C4)cc3)o2)c1 (stereo not given)	93*	.	4	-3	19
CCN(CC)S(=O)(=O)c1ccc(N=Nc2cc(C)cc(Br)c2O)cc1	-9	4	-4	0	-4
Nc1ccc(-c2nc3nc(N)nc(N)c3nc2-c2ccc(N)cc2)cc1	62*	1	5	2	1
Cc1ccc(-c2nc3cccnc3s2)cc1NS(=O)(=O)c1ccc2c(c1)OCCO2	40	8	1	3	77*
CC(C)=CCC12Oc3cc(O)ccc3C1(O)Oc1cc3c(c(O)c1C2=O)C=CC(C)(C)O3 (stereo not given)	105*	-5	-3	4	8
CCOc1cc(N2CCOCC2)c(OCC)cc1NC(=S)NCCCOC	-4	-9	-4	-1	-6
CCOC(=O)C1CCCN(C(=O)c2ccccc2NC(=O)C2=C(C)OCCS2)C1 (stereo not given)	2	-1	-2	0	-18
c1ccc(-c2ccc(C(c3ccccc3)n3ccnc3)cc2)cc1 (stereo not given)	21	4	16*	-1	23
O=C(CSc1nc(O)cc(=O)n1-c1ccccc1)Nc1ccc2c3c(cccc13)CC2	30	-2	16*	2	.
Cc1ccccc1-c1n[nH]c(=S)o1	1	.	0	1	-7
Cc1c(C(=O)Nc2nc3ccccc3[nH]2)oc2ccc(Br)cc12	79*	12	3	0	-6
N#CC(C#N)=NNc1ccc([N+](=O)[O-])cc1	86*	14	-1	3	61
O=C1CC(c2ccccc2)CC(O)=C1C=NCc1ccccc1Cl (stereo not given)	-11	13	2	4	84*
O=C(N/N=C/c1c[nH]c2ccccc12)C1CC1(c1ccccc1)c1ccccc1 (stereo not given)	60*	13	-1	5	79*
CC(=O)c1sc(NC(=O)c2ccc(C(C)(C)C)cc2)nc1C	4	1	4	2	16
SMILES	SKKanGAS inh	Beta cell apopt	PP1 counter	PP5 inh	CSC inhib
O=C(Nc1ccc(F)c(F)c1)C1=COCCO1	-4	-8	-5	0	-7
CCCCOc1ccc(C(=O)Nc2ccc(N3CCN(C(=O)C(C)C)CC3)cc2)cc1	5	1	3	1	.
O=C(CCSCc1cccc(F)c1)NCCc1ccccc1	-1	0	1	1	-11
COc1ccc([N+](=O)[O-])cc1NC(=O)CCS(=O)(=O)c1ccc(Br)cc1	-5	-2	17*	5	-6
CCCc1nc2oc3c(Cl)ncnc3c2c2c1CCCC2	53*	-8	-4	-1	2
CCn1nc(C)c(CNC(=O)C2CCC(=O)N(CCc3ccc(Cl)cc3)C2)c1C (stereo not given)	-3	-5	-1	4	20
Cc1cccc(NC(=S)N/N=C(\c2ccccc2)C(C)C)c1	69*	10	1	4	11
COc1ccc(S(=O)(=O)N2CCCCCC2)cc1C(=O)N(C)Cc1cccs1	-6	-5	-1	1	-7
O=C(N/N=C\c1c(O)ccc2ccccc12)c1ccc(O)cc1	107*	.	4	4	64
O=C(CCNC(=O)N1CC(=O)Nc2ccccc21)Nc1ccc(F)c(Cl)c1	-3	6	0	-1	-13
COc1ccc(/C=N/Nc2ccc(C(=O)O)cc2)c(OC)c1OC	4	3	-2	1	6
CC(C)c1ccc(NC(=O)Cc2ccc(NC3=NC4CS(=O)(=O)CC4S3)cc2)cc1 (stereo not given)	-3	3	3	2	0
O=C(CSC(=S)N1CCCC1)c1cc(Br)cc(Br)c1O	14	0	0	1	-19
CCCN(c1ccc(OCC)cc1)S(=O)(=O)c1ccc2c(c1)NC(=O)CO2	-4	.	1	5	.
CCCOc1ccc(C(=O)NNC(=S)NC(=O)c2ccccc2)cc1	107*	28	0	-1	47
COC(=O)c1cccc(NC(=O)NC(=O)c2ccccc2Cl)c1	-6	3	3	2	7
Nc1cccc2c1C(=O)N(CCOc1ccc(F)cc1)C2=O	-6	-1	-1	2	3
CC1(C)CC(=O)C(C2C3=C(CC(C)(C)CC3=O)OC3=C2C(=O)CC(C)(C)C3)=C(O)C1	40	-1	-1	1	1
CN(C)c1c(F)cc(C(=O)NCc2ccccc2)cc1F	1	2	-5	-1	0
NC(=O)c1ccc(NC(=O)COC(=O)CCC(=O)c2ccc(Cl)cc2)cc1	-8	3	-4	0	-5
CC(C)(C)N1C(=O)Cc2c1nc(N)c1c(N)nc(N3CCCCC3CO)c(C#N)c21 (stereo not given)	37	10	11	15*	16
COc1ccc2[nH]c3c(=O)n(/N=C/c4ccc(OC)c(CN5CCCC5)c4)c(C)nc3c2c1	72*	7	7	-1	2
CCCOc1ccc(C(=O)NNC(=S)NC(=O)c2cccs2)cc1	74*	41	14	1	49
COc1ccccc1CNCC(O)Cn1c2ccccc2c2ccccc21 (stereo not given)	4	103*	3	4	64
O=C(CCc1ccccc1)Nc1ccnn1C1CCN(C/C=C/c2ccccc2)CC1	3	-4	1	0	18
CCCCCCN1N=C(C)C(C(=O)c2ccc(Cl)cc2)C1=O (stereo not given)	50*	3	2	-8	36
COCCCn1c(SCC(=O)NC2CCCC2)nnc1-c1cccs1	5	-6	0	-1	2
COc1cccc(Nc2nc(-c3cccc(N4C(=O)c5ccccc5C4=O)c3)cs2)c1	13	-5	3	5	30
CC(=O)O[C@@H]1[C@@H](O)[C@@H](O)[C@H](Oc2c(-c3ccc(O)cc3)oc3c(CC=C(C)C)c(O)cc(O)c3c2=O)O[C@H]1C	19	-3	0	4	1
